Screening data as filed in PubChem BioAssay.
The list is not random: actives were taken first. Their share in the collection is about 10%.
GPT2 inh – GPT2 alanine aminotransferase inhibition; AID 1671188; Recombinant GPT2, coupled pyruvate oxidase/HRP Amplex Red fluorescence; Potency, µM (series often up to 57.7 µM), inactives show at the highest dose activity change, negative = inhibition, most hits filed as inhibitors; 0.25% of 100,000 active; Q8TD30; also: nearly all actives have a fitted effect of over 60% in size
Target sequence (Q8TD30 whole entry, looked up): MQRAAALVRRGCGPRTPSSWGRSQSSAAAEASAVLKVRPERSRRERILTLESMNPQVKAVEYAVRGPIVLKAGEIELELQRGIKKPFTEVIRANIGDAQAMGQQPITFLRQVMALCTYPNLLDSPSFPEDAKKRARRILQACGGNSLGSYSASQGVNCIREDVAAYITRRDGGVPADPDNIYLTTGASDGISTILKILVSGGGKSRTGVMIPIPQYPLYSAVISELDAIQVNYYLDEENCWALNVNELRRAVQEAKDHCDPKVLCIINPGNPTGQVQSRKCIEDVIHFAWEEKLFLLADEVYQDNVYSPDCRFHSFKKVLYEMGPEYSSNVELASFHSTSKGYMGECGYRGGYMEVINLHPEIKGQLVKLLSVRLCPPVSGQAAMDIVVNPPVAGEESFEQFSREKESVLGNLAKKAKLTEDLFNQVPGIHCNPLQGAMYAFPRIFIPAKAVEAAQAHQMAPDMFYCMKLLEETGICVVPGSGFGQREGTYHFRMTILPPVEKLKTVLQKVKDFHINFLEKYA
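Fluorescence of coupled pyruvate oxidase/HRP/Amplex Red system (50uM Amplex, 30 min, dark) reports pyruvate formed by GPT2. Enzyme reaction: 10ng/uL GPT2, 2mM L-alanine, 250uM a-KG, 30 min room temperature, pH 7.5; 50uM AOA control.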
FLuc inh – blocks purified firefly luciferase enzyme activity | purified P. pyralis luciferase, luminescence, biochemical | 2.5% of 76,000 active | Potency, µM (series often up to 115 µM), hits mostly inhibitors | P08659 | AID 1347043; also: nearly all actives have a fitted effect of over 65% in size
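Purified 10nM P. pyralis luciferase with 10uM D-luciferin and 10uM ATP in 50mM Tris acetate pH 7.5, 10mM Mg acetate, 0.01% Tween-20, 0.05% BSA. qHTS titration; luminescence read by CCD imager.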
HEK cytotox – cytotoxic compounds in HEK 293 cells; HEK 293 viability, ATP luminescence (CellTiter-Glo), 48-72 h; Potency, µM (highest dose often 115 µM), without a hit: top-dose activity change, negative = cytotoxicity, actives largely listed as inhibitors; 6.6% of 94,000 active; AID 1345083; also: nearly all actives have a fitted effect of over 60% in size
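Pintool-delivered compounds were incubated with HEK 293 cells (250 cells/well) at 37 degree Celsius for 48 or 72 hr. ATP-dependent luminescence (CellTiter-Glo) then reported remaining viable cells.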
NIH3T3 tox – NIH 3T3 cell cytotoxicity; NIH 3T3 viability, CellTiter-Glo ATP luminescence, 48-72 h; Potency, µM (doses to about 96.7 µM), inactives show top-dose activity change, negative = cytotoxicity, hits mostly inhibitors; 4.3% of 94,000 active; also: nearly all actives have a fitted effect of over 55% in size
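Luminescent ATP readout (CellTiter-Glo, 10 min RT) after 48 or 72 hr compound exposure of NIH 3T3 cells seeded at 400 cells/well in 1536-well format; quantitative HTS.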
hNpr1 antagonist – antagonists of human natriuretic peptide receptor Npr1 | P16066 | HEK293 hNpr1 GloSensor cGMP, ANP-stimulated luminescence | Potency, µM (titrated, usually from 46.3 µM), for inactives: top-dose activity change, negative = inhibition, most hits filed as inhibitors | 1.6% of 76,000 active | AID 1347048; calls by dose curve; also: nearly all actives have a fitted effect of over 60% in size
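HEK293 cells stably expressing human Npr1 and cGMP GloSensor pGS-40F, loaded 2 h with 2% GloSensor reagent, given compound 30 min at room temperature. Luminescence read before and 20 min after 0.1 nM hNppA.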
An asterisk follows results filed as active; i = inactive; ? = inconclusive; nt = not tested or not shown; ! = not confirmed by another sample; [ ] = remark or other dose. Unless noted, calls follow the shape of the dose curve; as a rule, active = well fitted curve in the direction sought with a large enough effect; inconclusive = small, poorly fitted or top-dose-only effect, or another doubt; inactive = no such curve, though single readings can be large; an effect the other way counts as inactive or inconclusive. % is scaled to controls: 0 for no effect and ±100 for the full control effect; potency is read from the fitted curve at half-maximal effect.

SMILES | GPT2 inh | FLuc inh | HEK cytotox | NIH3T3 tox | hNpr1 antagonist
Cc1noc(C)c1Cc1ccc(C(=O)N2CCC3(CC2)CC(Cc2ccc(F)cc2)CCO3)o1 (configuration not stated) | i | nt | 28.2µM* | ? | nt
COC(=O)[C@@H]1Cc2ncn(Cc3ccc(OC)cc3)c2CN1Cc1ccc(OC)cc1 | -7.2%[88.5 µM] | i | ? | ? | -26.6%[70.6 µM]
Clc1ccc(-c2cnc([C@@H]3COCCN3C3CCCCC3)[nH]2)s1 | -2.3%[88.5 µM] | i | 79.4µM* | 79.4µM* | -29.0%[70.6 µM]
Cc1nn(-c2ccccc2)c2c1C(C)N(C1CCN(C(=O)Cc3ccc(F)cc3)CC1)C2=O (configuration not stated) | nt | nt | 50.1µM* | ? | nt
CCc1nc2c(c(-c3ccc(Cl)cc3)n1)CN(Cc1cccc(OC)c1)CC2 | i | i | ? | 12.6µM* | 7.0%
N#Cc1cccc(CN2CCC(c3nc4ccc(F)cc4c(=O)[nH]3)CC2)c1 | ? | i | 22.4µM*! | ? | 1.5%
COc1cccc(CNC(=O)c2c[nH]c3ncccc23)c1 | i | 39.8µM* | -15.3%[172 µM] | ? | 5.4%[70.6 µM]
COc1ccc2c3c1CN(C(=O)NCc1ccccc1)CC3=CC(C)(C)CO2 | nt | nt | 39.8µM* | ? | nt
COc1ccc(C(=O)NC2CCN(Cc3cccc(-c4ccc(F)c(F)c4)c3)CC2)cc1 | ? | nt | ? | 22.4µM* | nt
COCCNC(=O)CCc1nc(C2CCCN2C(=O)c2ccccc2)no1 (configuration not stated) | -12.4% | nt | -0.5% | -12.0% | nt
C[C@@H]1CN(c2cc(C3CC3)ncn2)C[C@@]1(O)C1CCC1 | -30.2% | i | ? | -21.9% | 3.2%
CC1=C[C@@H](CNC2CCOCC2)[C@H](C(C)C)C[C@H]1Cc1nc2ccc(Cl)cc2[nH]1 | ? | i | ? | 100µM* | -3.7%[70.6 µM]
CCCCn1c(CN(C)Cc2cnn(-c3ccccc3C)c2)cnc1S(=O)(=O)CC | -19.1% | i | ? | ? | -15.5%
CN1C(=O)C2(CCN(C(=O)CCC3CCCC3)CC2)c2ccccc21 | -11.3% | i | ? | -19.2% | -14.2%
Cc1nonc1C1CCCN1c1ccc(-c2nc(COc3ccccc3)no2)cn1 (configuration not stated) | 4.7% | i | ? | ? | -16.5%
O=C1CC2(CCN(Cc3ccc(F)cc3)CC2)Oc2ccccc2N1c1ccccc1 | -0.1% | i | 50.1µM* | ? | 0.0%
O=C(Nc1ccc(OC(F)(F)F)cc1)c1cc(-c2ccc[nH]2)n[nH]1 | 0.4% | ? | 12.6µM* | 25.1µM* | 0.5%
O=C(NCCc1ccccn1)C1c2ccccc2C(=O)N(C2CCCCC2)C12CCCCC2 (configuration not stated) | -23.4% | i | 44.7µM* | ? | -11.3%
O=C1N(C2CCN(S(=O)(=O)c3cccnc3)CC2)C(c2ccccc2)C12CCCC2 (configuration not stated) | i | nt | ? | ? | nt
O=C(C[C@@H]1CCNC[C@@H]1Cc1cc(-c2ccc(F)cc2)on1)Nc1nccs1 | -12.9%[88.5 µM] | i | 100µM* | 100µM* | -1.6%[70.6 µM]
COc1ccc(CN2CCCC3(C2)C(=NC2CCCC2)NC(=O)N3c2cccnc2)cc1 (configuration not stated) | 2.0% | nt | -10.4% | 22.4µM* | nt
Fc1ccccc1CN1CCNc2cc(Nc3ccccc3)ncc2C1 | -11.5%[88.5 µM] | 20µM* | 112µM* | 50.1µM* | -3.4%[70.6 µM]
FC(F)(F)c1ccc(N2C3CCC2CN(Cc2cccc(-c4cccs4)c2)C3)cc1 | 0.6% | nt | -15.6% | ? | nt
COc1cccc(-c2ccc(C(=O)N3CCC(NC(=O)C4CCCC4)CC3)cc2)c1 | 1.1% | nt | ? | ? | nt
Cc1nn(-c2ccc(C(F)(F)F)cc2)c(C)c1[C@@H]1C=C[C@@H](NC(=O)NC(C)C)C1 | ? | 14.1µM* | 35.5µM* | ? | ?
SMILES | GPT2 inh | FLuc inh | HEK cytotox | NIH3T3 tox | hNpr1 antagonist
COc1ccc2c(c1)C(C(=O)Nc1cc([S+](=O)([O-])N3CCOCC3)ccc1C)=CC(C)(C)CO2 | nt | nt | ? | -24.8% | nt
O=C(Nc1ccc(F)cc1)[C@@H]1C[C@@H](c2cccc(C(F)(F)F)c2)N(CC2CCOCC2)C1 | -0.1% | i | ? | 25.1µM* | -18.0%
OC1(CN2CCN(CCc3ccccn3)CC2)CCCNC1 (configuration not stated) | -0.6% | i | -4.8% | 2.8% | 1.0%
COc1ccc(-c2ccc(COc3ccc4c(cnn4CCC(=O)O)c3)cc2)c(Cl)c1 | -1.9%[88.5 µM] | ? | ? | -18.5%[138 µM] | -1.9%[70.6 µM]
Cc1cccc(C(=O)N2CC(CNC(=O)N3CCCC3)C3(CCOCC3)C2)c1 (configuration not stated) | i | nt | 1.2% | i | nt
CC(C)CCNC(=O)c1cnc2c(c1)N([S+](=O)([O-])c1cccnc1)CCC2 | -5.9%[88.5 µM] | i | 0.3%[172 µM] | ? | 0.0%[70.6 µM]
O=C(NCCN1CCOCC1)c1cc(-c2ccc(Cl)cc2Cl)c2nncn2n1 | i | nt | ? | ? | nt
Cc1ccc(-n2c(C3CCN(C(=O)c4nn(C)c5ccccc45)CC3)n[nH]c2=O)cc1 | i | i | -1.7% | 8.91µM* | 0.0%
COc1ccc(F)cc1-c1ccc(CN2CCCCC2C(=O)NC2CCC2)cc1 (configuration not stated) | nt | nt | 35.5µM* | ? | nt
COc1ccc(-c2cc(N3CCCN(C(=O)Cc4ccccc4Br)CC3)n[nH]2)cc1 | ? | i | ? | ? | -4.3%
O=C(Nc1cccc(F)c1)c1cc2n(n1)CC(c1ccc(Br)cc1)OC2 (configuration not stated) | i | ? | ? | ? | -26.1%
Cc1ccccc1CN1Cc2nc(-c3cccc(C(N)=O)c3)ccc2OCC1=O | i | i | 70.8µM* | ? | -14.4%[70.6 µM]
O=C(c1cccnc1)N1CC(CNc2ccccc2)C2(C1)CN(c1ccccc1)C2 (configuration not stated) | 0.6%[88.5 µM] | i | ? | ? | 2.2%[70.6 µM]
O=C(Cc1ccc(F)cc1)N1CCC(C(=O)N2CCC(c3nc4ncccc4[nH]3)CC2)CC1 | 2.6% | nt | -1.4% | -3.6% | nt
COc1ccc(-c2c(C(=O)NCC(F)(F)F)nc3sccn23)cc1 | -0.6%[88.5 µM] | nt | -28.3%[172 µM] | -15.6%[138 µM] | nt
O=[S+]([O-])(Nc1ccccc1)c1ccc2c(c1)OCCN(Cc1ccccn1)C2 | -1.5%[88.5 µM] | i | 70.8µM* | ? | -23.8%[70.6 µM]
CCOC(=O)c1oc2ccc(S(=O)(=O)NCC3Cn4cccc4C(=O)N3C)cc2c1C (configuration not stated) | 4.6% | i | 39.8µM* | -25.5% | ?
O=C(c1cccc(Cl)c1)N1CC(CNc2cccnc2)C2(C1)CN(c1ccccc1)C2 (configuration not stated) | -9.2%[88.5 µM] | i | ? | ? | -2.7%[70.6 µM]
CC1(COc2ccccc2)COc2ccc(C(=O)NCc3cccs3)cc2N1 (configuration not stated) | 1.2%[88.5 µM] | i | 112µM* | ? | -11.2%[70.6 µM]
